# ± gives the standard deviation.
# Test system: MILI (PIWIL2) piRISC loaded with L1MC piRNA (26 nt)
# Experiment: pre-steady-state target cleavage rate (min^-1); guide: L1MC piRNA 5'p-UAACUAAAUACUAUGCAAGCUGUAGG; MIWI and MILI are mouse PIWI proteins and EfPiwi is from a freshwater sponge; tags in brackets are library labels; higher = faster piRNA-guided slicing of the target
# Conditions: auxiliary factor: 500 nM mouse GTSF1
# In short: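 The method was Cleave-'n-Seq, in which uncleaved targets from a transcribed, DNA-blocked target RNA library were sequenced after exposure to active affinity-purified piRISC carrying one synthetic guide, with or without GTSF1 partner protein. Reactions contained 0.1 nM library, 1 nM piRISC and, where present, 500 nM GTSF1 in HEPES–potassium acetate buffer at 33 °C for 0–8 or 0–960 min. Reads were normalised to depth and to weakly complementary targets, three trials were pooled, and k3 was capped at 0.0001 min^-1. The pre-steady-state cleavage rate came from a burst-and-steady-state fit.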
row,Sequence,pre-steady-state target cleavage rate
1,UCCUGGAACAGCUUGCAUAGUAAAUAGUUA,0.153 ± 0.021
2,UCCUGGAUCAGCUUCCAAAGUAUUUAGUUA,0.0704 ± 0.0082
3,UCCUGCUACAGCUAGGAUAGUAUUUAGUUA,0.259 ± 0.015
4,UCCUGGAUCAGCUCUGCAUAGUAUUUAGUUA,0.246 ± 0.024
5,UCCUGGAUCAGCUUGCAUAGUAUUGUAGUUA,0.176 ± 0.018
6,UCCUGGAACAGCUUGCAUAGUAUUUACGUUA,0.204 ± 0.027
7,UCCUGGUACAGCUUGCAUAGUAUUUACGUUA,0.227 ± 0.039
8,UCCUGGUACAGCUUGCAUAGUUUUUAGUAA,0.0656 ± 0.014
9,UCCUGCAACACCUUGCAUAGUAUUUAGUUA,0.192 ± 0.026
10,UCCUGGUACAGCUAGCAUAGUAUUUAGUUA,0.259 ± 0.017
11,UCCUGGAUCAGCUUGCAUAGUAUUUAGUGA,0.237 ± 0.021
12,UCCUCCUACAGCUUGCAUAGUAGUUUAGUUA,0.23 ± 0.022
13,UCCUCCUACAGCGUGCAUAGUAUUUAGUUA,0.309 ± 0.021
14,UCCUGGAUCAGCUUGCAUAGUAUUUAGUUC [g2:g22:cont:t1C],0.235 ± 0.016
15,UCCUCCUAGUCCUUGCAUAGUAUUUAGUAA,0.102 ± 0.018
16,UCCUGGAGCAGCUUGCAUAGUAUUUAGUUA,0.333 ± 0.021
17,UCCUGGAUGUGCUUAGCAUAGUAUUUAGUUA,0.124 ± 0.015
18,UCCUGCAACAGCUUGCAAAGUAUUUAGUUA,0.166 ± 0.012
19,UCCUGGAUCAGCUUGGAUAGUAAUUAGUUA,0.167 ± 0.018
20,UCCUGGAUGUGCUUGCAUAGUAUUUAGGUUA,0.102 ± 0.019

row,Sequence,pre-steady-state target cleavage rate
1,UCCUGCUACAGCUUGCAUAGUAUUUAUGUUA,0.182 ± 0.023
2,UCCUGGUACAGCUUGCAAAGUAUUUAGUUA,0.11 ± 0.013
3,UCCUGGAUGUGCUUGCAUAGUACUUAGUUA,0.105 ± 0.022
4,UCCUGCUACAGGAUGCAUAGUAUUUAGUAA,0.301 ± 0.044
5,UCCUCGAUCAGCUUGCAUAGUAUUUAGUAA,0.269 ± 0.017
6,UCCUGGAUGUGCUCUGCAUAGUAUUUAGUUA,0.137 ± 0.015
7,UCCUGGUACAGCUUCGCAUAGUAUUUAGUUA,0.274 ± 0.021
8,UCCUCCUACAGGUUGCAUAGUUUUUAGUUA,0.0349 ± 0.0064
9,UCCUGCUCCAGCUUGCAUAGUAUUUAGUUA,0.256 ± 0.017
10,UCCUCAUACAGCUUGCAUAGUAUUUAGUUA,0.319 ± 0.015
11,UCCUCCCACAGCUUGCAUAGUAUUUAGUUA,0.296 ± 0.015
12,UCCUCUCUACAGCUUGCAUAGUAUUUAGUUA,0.28 ± 0.022
13,UCCUGGAUGAGCUUGCAUAUUAUUUAGUUA,0.0637 ± 0.0072
14,UCCUGAUACAGCUUGCAUAGUAUUUAGUUA,0.269 ± 0.02
15,UCCUCCUACAGCUAGCAUAGUAAUUAGUUA,0.159 ± 0.022
16,UCCUCCUUCAGCUUGCAUAGUAUAUAGUUA,0.216 ± 0.022
17,UCCUCCUACAGCUUGGUUAGUAUUUAGUAA,0.204 ± 0.022
18,UCCUGGUACAGCUUGGAUAGUAUAUAGUUA,0.316 ± 0.065
19,UCCUGGAUGUGCUGCAUAGUAUUUAGUUA,0.0672 ± 0.009
20,UCCUGGAAUCAGCUUGCAUAGUAUUUAGUUA,0.278 ± 0.021

# Same assay, conditions: auxiliary factor: none (no GTSF1)
row,Sequence,pre-steady-state target cleavage rate
1,UCCUGGAACAGCUUGCAUAGUAAAUAGUUA,0.0034 ± 0.0027
2,UCCUGGAUCAGCUUCCAAAGUAUUUAGUUA,0.00341 ± 0.0024
3,UCCUGCUACAGCUAGGAUAGUAUUUAGUUA,0.00677 ± 0.0024
4,UCCUGGAUCAGCUCUGCAUAGUAUUUAGUUA,0.00786 ± 0.0034
5,UCCUGGAUCAGCUUGCAUAGUAUUGUAGUUA,0.00992 ± 0.0032
6,UCCUGGAACAGCUUGCAUAGUAUUUACGUUA,0.00654 ± 0.0028
7,UCCUGGUACAGCUUGCAUAGUAUUUACGUUA,0.00544 ± 0.0036
8,UCCUGGUACAGCUUGCAUAGUUUUUAGUAA,0.00501 ± 0.0027
9,UCCUGCAACACCUUGCAUAGUAUUUAGUUA,0.00568 ± 0.0027
10,UCCUGGUACAGCUAGCAUAGUAUUUAGUUA,0.00964 ± 0.0026
11,UCCUGGAUCAGCUUGCAUAGUAUUUAGUGA,0.006 ± 0.0028
12,UCCUCCUACAGCUUGCAUAGUAGUUUAGUUA,0.007 ± 0.0022
13,UCCUCCUACAGCGUGCAUAGUAUUUAGUUA,0.00999 ± 0.003
14,UCCUGGAUCAGCUUGCAUAGUAUUUAGUUC [g2:g22:cont:t1C],0.00817 ± 0.0026
15,UCCUCCUAGUCCUUGCAUAGUAUUUAGUAA,0.0027 ± 0.0023
16,UCCUGGAGCAGCUUGCAUAGUAUUUAGUUA,0.0118 ± 0.0032
17,UCCUGGAUGUGCUUAGCAUAGUAUUUAGUUA,0.00625 ± 0.0028
18,UCCUGCAACAGCUUGCAAAGUAUUUAGUUA,0.00683 ± 0.0024
19,UCCUGGAUCAGCUUGGAUAGUAAUUAGUUA,0.00352 ± 0.0023
20,UCCUGGAUGUGCUUGCAUAGUAUUUAGGUUA,0.00588 ± 0.0033

row,Sequence,pre-steady-state target cleavage rate
1,UCCUGCUACAGCUUGCAUAGUAUUUAUGUUA,0.00699 ± 0.0022
2,UCCUGGUACAGCUUGCAAAGUAUUUAGUUA,0.00987 ± 0.0024
3,UCCUGGAUGUGCUUGCAUAGUACUUAGUUA,0.00413 ± 0.0024
4,UCCUGCUACAGGAUGCAUAGUAUUUAGUAA,0.00446 ± 0.0019
5,UCCUCGAUCAGCUUGCAUAGUAUUUAGUAA,0.00809 ± 0.0023
6,UCCUGGAUGUGCUCUGCAUAGUAUUUAGUUA,0.0108 ± 0.0039
7,UCCUGGUACAGCUUCGCAUAGUAUUUAGUUA,0.0125 ± 0.0035
8,UCCUCCUACAGGUUGCAUAGUUUUUAGUUA,0.00478 ± 0.0018
9,UCCUGCUCCAGCUUGCAUAGUAUUUAGUUA,0.00969 ± 0.0026
10,UCCUCAUACAGCUUGCAUAGUAUUUAGUUA,0.0105 ± 0.0029
11,UCCUCCCACAGCUUGCAUAGUAUUUAGUUA,0.00691 ± 0.0024
12,UCCUCUCUACAGCUUGCAUAGUAUUUAGUUA,0.00895 ± 0.0022
13,UCCUGGAUGAGCUUGCAUAUUAUUUAGUUA,0.00304 ± 0.003
14,UCCUGAUACAGCUUGCAUAGUAUUUAGUUA,0.00917 ± 0.0027
15,UCCUCCUACAGCUAGCAUAGUAAUUAGUUA,0.00372 ± 0.0022
16,UCCUCCUUCAGCUUGCAUAGUAUAUAGUUA,0.00364 ± 0.0025
17,UCCUCCUACAGCUUGGUUAGUAUUUAGUAA,0.00554 ± 0.0017
18,UCCUGGUACAGCUUGGAUAGUAUAUAGUUA,0.0066 ± 0.0032
19,UCCUGGAUGUGCUGCAUAGUAUUUAGUUA,0.00895 ± 0.0024
20,UCCUGGAAUCAGCUUGCAUAGUAUUUAGUUA,0.016 ± 0.0034
